According to PubChem BioAssay (Tox21):
Records with an inconclusive call do not appear. Entries that show only a call come without a potency. Some compounds were tested as several samples or in several runs, with calls that do not always agree. Active and inactive are the calls of the source. Calls come from the whole dose curve; as a rule, active = well fitted activation curve with a large enough effect in the signal ratio in the repeat runs (not every such curve was filed as active); inconclusive = weak or mixed curves, or effect the other way; inactive = no such curve, though single readings can be large or run the other way; the % refers to the signal ratio.
Potency is the fitted concentration of half-maximal effect.

These compounds were tested against Glucocorticoid receptor (Homo sapiens) (UniProt P04150) (assay: qHTS assay to identify small molecule agonists of the glucocorticoid receptor (GR) signaling pathway (AID 720691)). Settings: GR-bla HeLa, beta-lactamase reporter ratio, 18 h; activation: at 62.4 µM (top of the series).
Chain of Glucocorticoid receptor (Homo sapiens) (P04150 whole entry, looked up): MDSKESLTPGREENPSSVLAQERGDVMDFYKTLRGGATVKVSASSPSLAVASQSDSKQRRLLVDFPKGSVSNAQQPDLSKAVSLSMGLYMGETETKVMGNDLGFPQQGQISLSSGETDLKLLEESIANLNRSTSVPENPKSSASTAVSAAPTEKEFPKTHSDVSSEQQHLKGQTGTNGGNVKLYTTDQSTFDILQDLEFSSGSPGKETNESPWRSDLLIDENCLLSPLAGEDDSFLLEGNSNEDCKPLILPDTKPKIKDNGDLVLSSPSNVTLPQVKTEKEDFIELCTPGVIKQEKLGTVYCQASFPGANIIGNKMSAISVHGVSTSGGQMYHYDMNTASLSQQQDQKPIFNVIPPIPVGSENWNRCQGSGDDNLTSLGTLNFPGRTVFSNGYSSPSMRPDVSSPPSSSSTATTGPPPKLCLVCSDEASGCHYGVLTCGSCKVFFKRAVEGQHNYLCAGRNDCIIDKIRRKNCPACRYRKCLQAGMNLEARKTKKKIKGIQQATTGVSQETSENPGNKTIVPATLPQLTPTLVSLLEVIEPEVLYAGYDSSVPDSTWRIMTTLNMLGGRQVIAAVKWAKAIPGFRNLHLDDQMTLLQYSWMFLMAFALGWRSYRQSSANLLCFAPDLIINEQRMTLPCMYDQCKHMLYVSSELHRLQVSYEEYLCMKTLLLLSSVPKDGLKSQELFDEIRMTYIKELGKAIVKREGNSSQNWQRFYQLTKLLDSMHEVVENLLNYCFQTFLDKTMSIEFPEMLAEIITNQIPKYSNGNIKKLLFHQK
Source text: U.S. Tox21 Program National Center for Advancing Translational Sciences [NCATS] NIH Chemical Genomics Center [NCGC] U.S. Environmental Protection Agency [EPA] National Institutes of Environmental Health Sciences [NIEHS] National Toxicology Program [NTP] U.S. Food and Drug Administration [FDA] Tox21 Assay Overview: The Glucocorticoid receptor (GR) is one of the members of the nuclear receptor family of ligand-dependent transcription factors. GR plays a critical role in carbohydrate, protein and lipid metabolisms and programmed cell death. CellSensor GR-bla HeLa cell line (Invitrogen) contains a beta-lactamase reporter gene under the control of the glucocorticoid response element stably integrated into HeLa cells, a cervical cancer cell line that expresses glucocorticoid receptor. The activation of the reporter gene under culture conditions can be detected by fluorescence intensity. This cell line has been used to screen the Tox21 10K compound library and to identify the compounds that activate the GR signaling.
Tox21 Assay Protocol Summary: The GR-bla HeLa cells were dispensed at 1500 cells/6 ul/well in 1536-well black wall/clear bottom plates using a Multidrop Combi (ThermoFisher Scientific, Waltham, MA) dispenser. After the assay plates were incubated at a 37 C/5% CO2 incubator for 4 hours, 23 nL of compounds dissolved in DMSO, positive controls or DMSO only was transferred to the assay plate by a pintool station (Kalypsys, San Diego, CA). The plates were incubated at 37 C for 18 hours. After 1 uL of LiveBLAzerTM B/G FRET substrate was added using a Flying Reagent Dispenser (Aurora Discovery, San Diego, CA), the plates were incubated at room temperature for 2 hours, and fluorescence intensity was measured by an Envision plate reader (PerkinElmer, Shelton, CT).
In the case of COC1=C(C(=O)O)N2C(=O)[C@@H](NC(=O)[C@H](N)C3=CCC=CC3)[C@H]2SC1, the Potency is reported as “inactive”. For N[C@@H](C(=O)N[C@@H]1C(=O)N2C(C(=O)O)=C(Cl)CC[C@H]12)c1ccccc1, the Potency was 21.3 µM (active). For CC(=O)N(CC(C)C(=O)O)c1c(I)cc(I)c(N)c1I (stereo not given), the Potency was “inactive”. For COc1ccc(CCNCC(O)COc2cccc(C)c2)cc1OC (stereo not given), the Potency was “inactive”. With CCOC(=O)O[C@]1(C(=O)COC(=O)CC)CC[C@H]2[C@@H]3CCC4=CC(=O)C=C[C@]4(C)[C@H]3[C@@H](O)C[C@@]21C the Potency was 0.0288 µM (active). For CC(=O)Nc1c(I)c(C(=O)O)c(I)c(N(C)C(C)=O)c1I, the Potency was “inactive”. For CC1(C)S[C@@H]2[C@H](NC(=O)C(C(=O)Oc3ccc4c(c3)CCC4)c3ccccc3)C(=O)N2[C@H]1C(=O)O (stereo not given in full), the Potency was “inactive”. COC(=O)CC[C@H](N)C(=O)O was tested, and the Potency was “inactive”. O=S(=O)(O)c1cc(O)c2c(N=Nc3ccc(Nc4ccccc4)c4c(S(=O)(=O)O)cccc34)cc(S(=O)(=O)O)cc2c1 was tested, and the Potency was “inactive”. For CCCCCC(O)/C=C/C=O (stereo not given), the Potency was “inactive”. With C=CC1=C(C)C2=CC3=NC(=C(CC(=O)[O-])C4=NC(=C(C)C4=C([O-])[O-])C=c4[n-]c(c(C)c4CC)=CC1=N2)C(CCC(=O)[O-])C3C.[Cu+2].[Na+].[Na+].[Na+] (stereo not given) the Potency was “inactive”. For CO[C@@H]1[C@@H](O[C@@H]2O[C@H](C)[C@@H](O[C@H]3C[C@@](C)(O)[C@@H](OC(=O)CC(C)C)[C@H](C)O3)[C@H](N(C)C)[C@H]2O)[C@@H](CC=O)C[C@@H](C)[C@@H](O)/C=C/C=C/C[C@@H](C)OC(=O)C[C@H]1O, the Potency was 4.25 µM (active) and inactive. In the case of CN(C)CCC=C1c2ccccc2C(C)(C)c2ccccc21, the Potency is reported as “inactive”. With CCCCC(C)(O)C/C=C/[C@H]1[C@H](O)CC(=O)[C@@H]1CCCCCCC(=O)OC (stereo not given in full) the Potency was “inactive”. In the case of CCOC(=O)Cc1cccc(-c2cc(CCCCCCc3ccc(O[C@H]4O[C@H](COC(C)=O)[C@@H](OC(C)=O)[C@H](OC(C)=O)[C@@H]4OC(C)=O)c(-c4cccc(CC(=O)OCC)c4)c3)ccc2O[C@H]2O[C@H](COC(C)=O)[C@@H](OC(C)=O)[C@H](OC(C)=O)[C@@H]2OC(C)=O)c1, the Potency is reported as “inactive”. In the case of CNC(=O)[C@H](Cc1c[nH]c2ccccc12)NC(=O)[C@@H](CC(=O)NO)CC(C)C, the Potency is reported as 15.1 µM (active). C[C@@](Cc1ccc(O)c(O)c1)(NN)C(=O)O was tested, and the Potency was “inactive”. In the case of CCOC(=O)[C@H](CCc1ccccc1)N[C@@H](C)C(=O)N1CC2(C[C@H]1C(=O)O)SCCS2, the Potency is reported as “inactive”. Nc1nc2c(c(=O)[nH]1)N(C=O)C(CNc1ccc(C(=O)N[C@@H](CCC(=O)O)C(=O)O)cc1)CN2 (stereo not given in full) was tested, and the Potency was “inactive”. With CO[C@H]1O[C@@H]2O[C@@]3(C)CC[C@H]4[C@H](C)CC[C@@H]([C@H]1C)[C@@]24OO3 the Potency was “inactive”. In the case of COC(=O)CCC(=O)CN, the Potency is reported as “inactive”. For CC(CN1c2ccccc2Sc2ccc(S(=O)(=O)N(C)C)cc21)N(C)C (stereo not given), the Potency was “inactive”. In the case of Cc1c(O)cc2c(c1C)O[C@](C)(CCC[C@H](C)CCC[C@H](C)CCCC(C)C)CC2, the Potency is reported as “inactive”. In the case of CCCc1ccc(C(=O)O)cc1, the Potency is reported as “inactive”. For C=CCN1CCCC1CNC(=O)c1cc(S(N)(=O)=O)cc(OC)c1OC (stereo not given), the Potency was “inactive”. COc1ccc(CCNC[C@H](O)c2ccc(O)cc2)cc1OC was tested, and the Potency was “inactive”. In the case of C[Se]CCC(N)C(=O)O (stereo not given), the Potency is reported as “inactive”. With CC(C)(C)NCC(O)CSc1nc(-c2ccc(C(N)=O)s2)cs1 (stereo not given) the Potency was “inactive”. With O=C1CCC(=O)N1CO the Potency was “inactive”. CN[C@@H]1CCc2[nH]c3ccc(C(N)=O)cc3c2C1 was tested, and the Potency was “inactive”. For Cc1ccc(/C(=C\CN2CCCC2)c2cccc(/C=C/C(=O)O)n2)cc1, the Potency was “inactive”. For CCC(=O)NS(=O)(=O)c1ccc(-c2c(-c3ccccc3)noc2C)cc1, the Potency was “inactive”. With CN1CCN(C(c2ccccc2)c2ccc(Cl)cc2)CC1 (stereo not given) the Potency was “inactive”. C/C1=C2N=C(/C=C3N=C(/C(C)=C4\[N-][C@@](C)([C@@H]5N=C1[C@](C)(CCC(=O)NCC(C)OP(=O)(O)O[C@H]1[C@@H](O)[C@@H](n6cnc7cc(C)c(C)cc76)O[C@@H]1CO)[C@H]5CC(N)=O)[C@@](C)(CC(N)=O)[C@@H]4CCC(N)=O)[C@@](C)(CC(N)=O)[C@@H]\3CCC(N)=O)C(C)(C)[C@@H]/2CCC(N)=O.CC(=O)O.[Co] (stereo not given in full) was tested, and the Potency was “inactive”. In the case of CC1=C(/C=C/C(C)=C/C=C/C(C)=C/C(=O)Oc2c(C)c(C)c3c(c2C)CC[C@@](C)(CCC[C@H](C)CCC[C@H](C)CCCC(C)C)O3)C(C)(C)CCC1, the Potency is reported as “inactive”. CCCCCCCCCCCCCCCCCC[N+](C)(C)CCC[Si](OC)(OC)OC was tested, and the Potency was “inactive”. For CO[C@@H]1[C@@H](O[C@@H]2O[C@H](C)[C@@H](O[C@H]3C[C@@](C)(O)[C@@H](O)[C@H](C)O3)[C@H](N(C)C)[C@H]2O)[C@@H](CC=O)C[C@@H](C)[C@@H](O[C@@H]2CC[C@H](N(C)C)[C@@H](C)O2)/C=C/C=C/C[C@@H](C)OC(=O)C[C@H]1O, the Potency was “inactive”. CC(=O)OC[C@H]1O[C@@H](O[C@H]2[C@H](O)[C@@H](OC(=O)c3ccccc3C(=O)O)[C@H](O)O[C@@H]2COC(C)=O)[C@H](O)[C@@H](OC(=O)c2ccccc2C(=O)O)[C@@H]1O was tested, and the Potency was “inactive”. For C[N+]1(C)CCN(CC(O)(c2ccccc2)C2CCCCC2)CC1 (stereo not given), the Potency was “inactive”. For Nc1ncnc(Nc2ccc(Cl)cc2)n1, the Potency was “inactive”.
